Screens (PubChem)
Sfp PPTase inh: Sfp phosphopantetheinyl transferase inhibition. Q9F4F7. Biochemical Sfp PPTase activity, qHTS. Potency, µM, inactives show largest response in the series, negative = inhibition, actives largely listed as inhibitors. actives 3.5% (n = 310,000);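 note: the enzyme is Sfp with the accession as filed and its product quenches rhodamine fluorescence; 0% = enzyme reaction without inhibitor and -100% = no enzyme wells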
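Step 1, compound plus 15 nM Sfp-PPTase, 15 min, room temperature. Step 2, add rhodamine-CoA (5 uM) and BHQ-2-YbbR (12.5 uM). Step 3, read 525/598 nm fluorescence at 0 and 30 min.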
BAZ2B inh: blocks human BAZ2B; Q9UIF8; AlphaScreen BAZ2B-H3K14Ac peptide displacement; Potency, µM (titrated, usually from 114 µM), for inactives: at the top dose activity change, negative = inhibition, hits mostly inhibitors; actives 4.4% (n = 360,000); AID 504333; note: % is set by controls: 0 for no effect and ±100 for the full control effect; nearly all actives have a fitted effect of over 60% in size
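AlphaScreen displacement of biotin-H3(5-23)K14Ac peptide (50 nM final) from BAZ2B (50 nM final) in PBS pH 7.4, 0.01% Tween-20; complex preformed 30 min RT, then compounds (top 110 uM) 30 min RT, beads 20 min dark.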
ALOX12 inh: blocks human arachidonate 12S-lipoxygenase; P18054; purified 12hLO, xylenol orange hydroperoxide absorbance; Potency, µM (top dose mostly 108 µM), for inactives: at the highest dose activity change, negative = inhibition, hits mostly inhibitors; actives 1.1% (n = 580,000); note: % is set by controls: 0 for no effect and ±100 for the full control effect
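Purified human 12hLO (150 nM final) in 25 mM Hepes, 0.01% Triton X-100, pH 7.0 was preincubated 15 min at room temperature with compound. Then 40 uM arachidonic acid was added, 30 min. Hydroperoxide was read by Fe-XO absorbance ratio 573/405 nm.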
HP1b chromo inh: inhibitors of HP1-beta chromodomain binding to methylated histone tails; Potency, µM (titrated, usually from 114 µM), for the others: at the top dose activity change, negative = inhibition, usual class: inhibitors; AlphaScreen HP1-beta / biotin-H3K9me3 peptide binding; P83916; AID 540317; actives 0.56% (n = 390,000); note: nearly all actives have a fitted effect of over 70% in size
Target sequence (P83916 whole entry, looked up): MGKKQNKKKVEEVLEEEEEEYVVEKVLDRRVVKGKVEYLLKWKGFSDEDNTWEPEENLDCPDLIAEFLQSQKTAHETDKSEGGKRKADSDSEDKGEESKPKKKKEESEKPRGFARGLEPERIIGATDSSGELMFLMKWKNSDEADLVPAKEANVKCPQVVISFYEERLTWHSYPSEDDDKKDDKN
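AlphaScreen: HP1-beta (50 nM) preformed 30 min with biotin-H3(1-18)K9me3 peptide (50 nM) in PBS pH 7.4, 0.01% Tween-20. Compound added for 30 min at RT, then streptavidin donor/nickel chelate acceptor beads (10 ug/mL) for 30 min.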
JMJD2A Tudor: JMJD2A Tudor domain (human) inhibition. Potency, µM (highest dose often 114 µM), inactives show top-dose activity change, negative = inhibition, hits mostly inhibitors. actives 4.4% (n = 390,000). AID 504339. AlphaScreen JMJD2A-Tudor / H3K4me3 peptide binding. O75164; note: % is set by controls: 0 for no effect and ±100 for the full control effect; nearly all actives have a fitted effect of over 50% in size
G9a inh: G9a (human) methyltransferase inhibition. G9a H3K9 monomethylation, AlphaScreen, 2 h. Potency, µM (highest dose often 102 µM), for inactives: at the top dose activity, negative = inhibition, usual class: inhibitors. actives 8.8% (n = 350,000); note: % is set by controls: 0 for no effect and ±100 for the full control effect; nearly all actives have a fitted effect of over 75% in size
Target sequence (Q96KQ7 913-1193 limits assumed): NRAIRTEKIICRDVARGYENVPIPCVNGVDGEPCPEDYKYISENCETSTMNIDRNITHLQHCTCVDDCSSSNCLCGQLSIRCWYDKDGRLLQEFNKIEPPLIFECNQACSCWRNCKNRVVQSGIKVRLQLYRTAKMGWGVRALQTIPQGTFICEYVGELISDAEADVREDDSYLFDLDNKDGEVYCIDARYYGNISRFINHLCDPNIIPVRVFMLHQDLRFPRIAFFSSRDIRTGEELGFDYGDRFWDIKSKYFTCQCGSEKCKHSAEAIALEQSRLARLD
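Step 1: enzyme (final 20 nM) with compound, 15 min RT. Step 2: substrate peptide 500 nM and SAM 20 uM, 2 h RT. Step 3: anti-H3K9me1 antibody and AlphaScreen beads, 10 min, then plate read.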
The depositor's hits bear a star; ? = inconclusive; nt = no result given; [ ] = remark or other dose. Hits are enriched below; roughly 8.7% of the tested compounds scored in any of these assays. Calls come from the whole dose curve; as a rule, active = well fitted curve in the direction sought with a large enough effect; inconclusive = small, poorly fitted or top-dose-only effect, or another doubt; inactive = no such curve, though single readings can be large; an effect the other way counts as inactive or inconclusive. Potency is the fitted concentration of half-maximal effect.

SMILES	Sfp PPTase inh	BAZ2B inh	ALOX12 inh	HP1b chromo inh	JMJD2A Tudor	G9a inh
CCOC(=O)CSC1=C(C#N)C(c2ccccc2F)C(C(C)=O)=C(C)N1 (stereo unspecified)	63µM*	8%	0%	42%	?	?
CCOc1ccccc1C1CC(=O)NC(SCC)=C1C#N (stereo unspecified)	-1%	7%	-3%	36%	-10%	?
COc1ccc(CNC[C@H]2Cn3c(-c4ccc(Cl)cc4)cnc3CO2)cc1	nt	nt	45µM*	nt	nt	nt
O=[N+]([O-])c1cc(Cl)c(O)c2ncccc12	-40%	20µM*	5.6µM*	?	22µM*	25µM*
O=C(CCCC(=O)NN=Cc1ccc(Cl)cc1Cl)NN=Cc1ccc(Cl)cc1Cl	nt	nt	0%	9%	-14%	nt
CCOc1ccc(OCC)c(NC(=O)CN2CCN(CC)CC2)c1	-3%	?	?	?	0.89µM*	20µM*
O=C(c1ccc(COc2ccccc2Br)cc1)N1CCCCC1	-23%	17%	0%	88%	79%	4%[59 µM]
CC(C)c1ccc2occ(-c3nn[nH]n3)c(=O)c2c1	-15%	56µM*	-7%	-3%	18µM*	?
Cc1cc(=O)n(CC(=O)Nc2ccc(C)c(C)c2)c(N2CCN(c3ccccc3)CC2)n1	nt	nt	17%	nt	nt	nt
O=C1NC(=Nc2ccc(Cl)cc2)/C(=C/c2ccco2)S1	50µM*	50µM*	25µM*	-1%	11µM*	3.2µM*
COCC(=O)N(C)c1nnc(-c2ccc([N+](=O)[O-])cc2)s1	16%	2%[57.1 µM]	2%	50%	-21%	30%
Cc1nc(SCc2nc(-c3ccccc3)oc2C)[nH]c(=O)c1C	nt	nt	-14%	nt	nt	nt
O=C(Cc1ccc(Cl)cc1)Nc1ccc(S(=O)(=O)Nc2ncccn2)cc1	-7%	-29%	?	40%	-9%	79µM*
O=C(Cc1ccccc1)NN1C(=O)/C(=C/c2ccc(C(=O)O)cc2)SC1=S	1%	-16%	-8%	31%	-17%[11.4 µM]	nt
Cn1cc(C(NC(=O)c2cnc(N)nc2-c2ccccc2)C2CC(O)C2)cn1 (stereo unspecified)	nt	nt	21%	nt	nt	nt
CCOc1ccc2c(c1)cc(C(=O)NCCOc1ccc(Cl)cc1)n2C	nt	nt	104%	nt	nt	nt
O=c1c(C(c2ccccc2)c2c(O)nc3n(c2=O)CCS3)c(O)nc2n1CCS2	-3%	-5%	?	28%	5%	40µM*
Cc1c(C)c(OC(=O)c2ccccc2)c(Cc2nc3ccccc3s2)c(C)c1O	nt	nt	-17%	nt	nt	nt
O=C(c1ccc(NS(=O)(=O)c2ccccc2)cc1)N1CCN(Cc2ccc3c(c2)OCO3)CC1	-4%	-4%	-9%	15%	-21%	50µM*
CC(C)(C)N=C1NN=C(c2ccc(Cl)cc2)CS1	1%	?	?	0%	?	-1%[59 µM]
O=C(NC1CCCCC1NC(=O)c1cccs1)c1cccs1 (stereo unspecified)	-1%	-4%	1%	46%	-2%	7%[2.33 µM]
CN1CCN(C2=C(Cl)C(=O)N(c3cccc(Cl)c3)C2=O)CC1	-23%	-11%	?	-7%	18µM*	?
CN(CCO)C(C(=O)Nc1ccc(F)cc1)c1ccccc1 (stereo unspecified)	nt	nt	-22%	nt	nt	nt
O=S(Cc1ccccc1)Cc1c(Cl)cccc1Cl (stereo unspecified)	nt	nt	-6%	nt	nt	nt
O=C(NCc1ccc(Cl)cc1)c1ccc2ccnn2c1	nt	nt	11%[176 µM]	nt	nt	nt
SMILES	Sfp PPTase inh	BAZ2B inh	ALOX12 inh	HP1b chromo inh	JMJD2A Tudor	G9a inh
CSC1=NSC2=NC(=O)/C(=C/c3coc4ccc(O)cc4c3=O)C(=N)N12	-25%	?	18µM*	-22%	?	?
CN(C)c1ccc(NC(=O)CN2CCC(N3CCCCC3)CC2)cc1	89µM*	45µM*	?	?	?	2.2µM*
O=C(Nc1cc(Cl)cc(Cl)c1)C(c1ccccc1)N1CCN(C(=O)C2CC2)CC1 (stereo unspecified)	nt	nt	17%	nt	nt	nt
CCCCOC(=O)C(C)OC(=O)CCC (stereo unspecified)	nt	nt	-7%[176 µM]	nt	nt	nt
Cc1noc(C)c1Cc1ccc(C(=O)N2CCCCCCNC(=O)CC2)o1	nt	nt	19%	nt	nt	nt
CC(=O)Nc1sc(N/N=C\c2ccccc2)nc1-c1cccs1	50µM*	?	-26%	50µM*	20µM*	11µM*
COc1cc(CN2CCC(Cc3ccccc3)CC2)cc(OC)c1OC	-20%	79µM*	?	?	25µM*	nt
COc1ccc(C(=O)/C=C/C(=O)N(CC(=O)NCCC(C)C)Cc2cccs2)c(O)c1	3.5µM*	-21%	?	-16%	-18%	-30%
Cc1nn2c(c1-c1ccccc1C(C)C)N(C(=O)c1cccc(N(C)C)c1)CCC2	nt	nt	-1%[176 µM]	nt	nt	nt
CCCN1CCN(CCCNC(=S)Nc2ccc3nc(N4CCN(CC)CC4)cc(C)c3c2)CC1	14%	-8%	-17%	4%	-1%	35µM*
COc1ccc(C(=O)Nc2ccc(-c3nnc4n3CCCC4)cc2)cc1	nt	nt	33%	nt	nt	nt
CCCCN(C)C(=O)C1CCN(CCCc2ccccc2)CC1	8%	56µM*	?	?	8.9µM*	?
CC1CCCC(NC(=O)NC(=O)COC(=O)C2=NN(c3ccccc3)C(=O)CC2)C1C (stereo unspecified)	nt	3%	-8%	40%	5%	10µM*
CCN(CC)c1ccc(/C=N/Nc2nn[nH]n2)cc1	40µM*	?	7%	28%	-19%	?
CCc1ccc(NC(=O)NCCN2CCN(c3ccc(OC)cc3)CC2)cc1	2%	?	0%	21%	-30%	10µM*
COCCCN1CCc2nc(SCC(=O)Nc3ccc(C)c(Cl)c3)[nH]c(=O)c2C1	nt	-6%	0%	34%	-6%	-26%[59 µM]
Cc1ccc(-c2nc(N)sc2-c2ccccc2)cc1C	-24%	?	?	?	?	?
Cc1ccc(S(=O)(=O)CC(c2ccccc2)N2CCCCC2)cc1 (stereo unspecified)	21%	-13%	-10%	36%	-7%	50µM*
O=C(c1ccc2nc(-c3ccco3)c(-c3ccco3)nc2c1)N1CCN(c2ccccc2)CC1	?	?	-25%	-16%	?	?
COc1ccc(S(=O)(=O)NCCN2CCOCC2)c2ccccc12	-8%	-28%	?	14%	-24%	28µM*
COc1ccc(OC)c(/C=N/n2c(COc3ccccc3)n[nH]c2=S)c1	0%	3%	12%	44%	-13%	?
